In PubChem BioAssay AID1671190 (National Center for Advancing Translational Sciences (NCATS), 2021) one finds Potency and activity change, negative = inhibition data, which are given here for 104 compounds.

About 6,100 (1.1%) of roughly 580,000 compounds were called active. Roughly 15% stayed inconclusive and do not appear here. The list comes from a sample in which actives are over-represented; it also holds similar structures and randomly drawn compounds. A call without a number means that no potency is given here. A number with no mark means an inactive call. Calls follow the shape of the dose curve; as a rule, active = well fitted inhibition curve with a large enough effect; inconclusive = small, poorly fitted or top-dose-only effect, or another doubt; inactive = no such curve, though single readings can be large or run the other way.
Potency is read from the fitted curve at half-maximal effect.

Chain of Polyunsaturated fatty acid lipoxygenase ALOX12 (Homo sapiens) (P18054 whole entry, looked up): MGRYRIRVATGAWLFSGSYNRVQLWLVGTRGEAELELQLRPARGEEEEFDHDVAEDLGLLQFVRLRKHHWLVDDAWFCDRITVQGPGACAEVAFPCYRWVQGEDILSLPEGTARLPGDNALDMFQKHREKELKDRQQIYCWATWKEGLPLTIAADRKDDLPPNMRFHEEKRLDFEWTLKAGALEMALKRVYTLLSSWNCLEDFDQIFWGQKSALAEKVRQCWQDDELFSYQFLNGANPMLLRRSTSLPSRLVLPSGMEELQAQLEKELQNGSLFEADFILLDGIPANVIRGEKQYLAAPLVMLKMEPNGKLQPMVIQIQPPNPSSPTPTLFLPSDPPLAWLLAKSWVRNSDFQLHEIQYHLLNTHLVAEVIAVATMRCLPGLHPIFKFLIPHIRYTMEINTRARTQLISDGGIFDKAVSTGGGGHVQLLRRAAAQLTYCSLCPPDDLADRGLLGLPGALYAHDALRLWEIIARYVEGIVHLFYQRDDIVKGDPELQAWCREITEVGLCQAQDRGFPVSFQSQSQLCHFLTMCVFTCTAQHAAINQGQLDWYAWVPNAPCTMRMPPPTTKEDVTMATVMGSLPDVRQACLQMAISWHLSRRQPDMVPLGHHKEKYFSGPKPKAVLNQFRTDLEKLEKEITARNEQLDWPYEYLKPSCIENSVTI

This experiment addresses Polyunsaturated fatty acid lipoxygenase ALOX12 (Homo sapiens) (UniProt P18054). The experiment can be described thus: Primary qHTS assay for inhibitors of human arachidonate 12S-lipoxygenase (ALOX12): Round 2. Conditions: purified 12hLO, xylenol orange hydroperoxide absorbance; series mostly up to 108 µM. The gist of the method: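 Purified human 12hLO at 150 nM in 25 mM Hepes, 0.01% Triton X-100, pH 7.0, preincubated 15 min at room temperature with compound. Reaction started with 40 uM arachidonic acid, 30 min at room temperature. Hydroperoxide measured by Fe-xylenol orange, 573/405 nm absorbance ratio.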
For `O=C(CCc1c[nH]c2ccccc12)Nc1ccc(F)cc1`, the Potency result was “inactive”.

For `O=C(Cc1ccc(Cl)cc1)NCc1nnc2ccc(-c3ccc(F)cc3)nn12`, the Potency entry is “inactive”.

In the case of `O=C(Nc1ccc2c(c1)OCCO2)c1nn(-c2ccccc2)c(=O)c2ccccc12`, the Potency entry is “inactive”.

As for `CCc1ccc(Nc2ncc3c(n2)CC(c2ccco2)CC3=O)cc1` (centres undefined), the Potency entry is “inactive”.

As for `CCCCCCCCCC(=O)NN=C1CCCCCCCCCCC1`, the Potency result is “inactive”.

For the compound `COc1ccc(Oc2ccc(NC(=O)Cn3ncc4ccc(OC)c(OC)c4c3=O)cc2)cc1`, the Potency entry was “inactive”.

On to `CCC(=O)NNC(=S)Nc1ccccc1`, for which the Potency result was “inactive”.

In the case of `CS(=O)(=O)c1ccc(-c2csc(NC3CCCCC3)n2)cc1`, the Potency entry was “inactive”.

Take `CNC(=O)c1cccc(NC(=O)c2cc(C3CC3)nc3ccccc23)c1`: the Potency was 39.8 µM (active).

Consider `CCCCCCc1cc2c3c(c(=O)oc2cc1OCC(=O)C(C)(C)C)CCCC3`, for which the Potency entry is “inactive”.

With `CCOC(=O)c1c(S(=O)(=O)N2CCCC2)nn(C)c1C`, the Potency is 14.1 µM (active).

On to `O=[N+]([O-])/C=C/c1ccc2c(ccn2Cc2ccccc2)c1`, for which the Potency entry is “inactive”.

Regarding `Cc1cccc(NCC(=O)Nc2cc(Cl)ccc2-n2cncn2)c1C`, the Potency result is “inactive”.

On to `O=C(CN(Cc1ccc(Br)cc1)S(=O)(=O)c1ccccc1)NCc1ccncc1`, for which the Potency entry is “inactive”.

Regarding `Cc1ccccc1-c1cc(C(=O)NCCN2CCNC2=O)c2c(c1)N(C)CCO2`, the Potency result was “inactive”.

For the compound `Cc1cccc(NC(=O)c2cccc(C(=O)Nc3cccc(C)c3C)n2)c1C`, the Potency is 3.16 µM (active).

For `Cn1c(=O)c2c(nc(Cl)n2CC(=O)N(C2CCCC2)C2CCS(=O)(=O)C2)n(C)c1=O` (centres undefined), the Potency entry is “inactive”.

`COc1ccccc1CCNS(=O)(=O)c1ccc(N2C(=O)C(C)(C)CS2(=O)=O)cc1`: the Potency entry was “inactive”.

As for `C=CCOc1cccc(C2NC(=O)c3ccccc3O2)c1` (centres undefined), the Potency result was “inactive”.

For `Cc1ccc(-n2nnnc2SCc2ncc(-c3ccccc3)o2)cc1`, the Potency entry was “inactive”.

As for `COc1cc(C2C(C(=O)c3sc(C)nc3C)=C(O)C(=O)N2CCN(C)C)cc(OC)c1OC` (centres undefined), the Potency entry is “inactive”.

For the compound `O=C(CSc1nc2ccc(NC(=O)c3ccc(F)cc3)cc2s1)NC1CCCCC1`, the Potency is 3.98 µM (active).

Turning to `C[C@@H](NC(=O)c1cccnc1)c1c(-c2ccc(F)cc2)noc1C(=O)O`, the Potency was 39.8 µM (active).

`CCOC(=O)CSc1ncn(-c2nc(NC(C)(C)C)nc(N(C)C)n2)n1`: the Potency result is “inactive”.

With `O=C(NC(c1ccc(-c2ccccc2)cc1)c1cnccn1)C1CCN(CCOc2ccc(Cl)cc2Cl)CC1` (centres undefined), the Potency was 44.7 µM (active).

In the case of `CCCn1c(=O)c2c(C(F)(F)F)cc(-c3cccs3)nc2n(CCC)c1=O`, the Potency entry was “inactive”.

In the case of `COCCN1C(=O)c2n[nH]c(-c3ccco3)c2C1c1ccc(O)cc1` (centres undefined), the Potency result is “inactive”.

Regarding `Cc1[nH]c2ccccc2c1CC(=O)NCc1ccc(CN2CCCC2)cc1`, the Potency entry was “inactive”.

In the case of `O=C(c1ccc2c(c1)OCO2)N1CCC2(C1)C(=O)Nc1ccccc12` (centres undefined), the activity change, negative = inhibition was 5.73% [at 6.33 µM].

Regarding `O=C(OCc1cc(Cl)c2c(c1)OCCCO2)C12CC3CC(CC(Cl)(C3)C1)C2`, the Potency result was “inactive”.

For the compound `CCCCCCCC[n+]1cccc(C(=O)N2c3c(nc(N)[nH]c3=O)NC(C)C2C)c1` (centres undefined), the Potency was 44.7 µM (active).

Regarding `COc1ccc(C)cc1NC(=O)NC(C(=O)N1CCc2ccccc21)C(C)C` (centres undefined), the Potency entry was “inactive”.

On to `COc1cc(CN2C[C@@H](CO)[C@H](c3nc(C)no3)C2)ccc1F`, for which the Potency entry is “inactive”.

For `CCCNC(=O)c1cn(-c2ccccc2)nc1-c1cccnc1`, the Potency entry is “inactive”.

Consider `Cc1cccc(CN2CCN(C3CN(Cc4cn(Cc5ccccc5F)nn4)S(=O)(=O)C3)CC2)c1` (centres undefined), for which the Potency entry is “inactive”.

With `Cc1ccc(NC(NC(=O)c2cccc(C)c2)C(Cl)(Cl)Cl)cc1` (centres undefined), the Potency result is “inactive”.

As to `Fc1ccc(Nc2nc(SCc3ccccc3Cl)nc3ccccc23)cc1`, the Potency entry was “inactive”.

Turning to `COC(=O)c1sc(=S)n(-c2ccccc2)c1N`, the Potency was 44.7 µM (active).

As for `CC1CC(=O)Nc2ccccc2N1S(=O)(=O)c1cccs1` (centres undefined), the Potency entry is “inactive”.

`O=C(c1ccc(F)c(F)c1)N1CCC([C@@H]2CNC[C@H]2CO)CC1`: the Potency entry is “inactive”.

With `O=C(CSc1ccncc1)N1CCCC(O)(CN2CCCC2)C1` (centres undefined), the Potency is 25.1 µM (active).

For `Cc1ccsc1C(=O)NC1CCN(c2cnn(Cc3ccccc3)c(=O)c2)CC1`, the Potency result was “inactive”.

Turning to `COc1ccc(C2=CC(c3ccccc3Cl)n3nc(-c4ccc(Cl)cc4)nc3N2)cc1` (centres undefined), the Potency was 5.01 µM (active).

As to `Cc1cccc(-n2c(C)cc(/C=N/NC(N)=S)c2C)c1`, the Potency was 44.7 µM (active).

As to `CCNc1ncc(CN2CCN(c3cccc(C(F)(F)F)c3)CC2)cn1`, the Potency result was “inactive”.

As to `Cc1cccc(Cn2c(=O)n(CCC(=O)NCCc3ccc(Cl)cc3)c(=O)c3sccc32)c1`, the Potency entry is “inactive”.

As for `Cc1nn2c(c1-c1ccnn1C(C)C)N(CC1CCOCC1)CCC2`, the Potency is 12.6 µM (active).

In the case of `CCc1ccc(-c2nc(-c3nc(-c4cccs4)cs3)sc2C)cc1`, the Potency result was “inactive”.

`COc1ccc(-c2nn(-c3ccccc3)cc2C(=O)NCC(C(C)C)N2CCOCC2)cc1` (centres undefined): the Potency result is “inactive”.

`CCCn1c(-n2nc(C)cc2C)nc2c1c(=O)n(CCN1CCCCC1)c(=O)n2C`: the Potency entry was “inactive”.

Consider `CC(C)c1ccc(C2/C(=C(\O)c3ccc4c(c3)OCCO4)C(=O)C(=O)N2c2nccs2)cc1` (centres undefined), for which the Potency is 0.794 µM (active).

As to `CCOc1ccc(CNC(=O)c2ncoc2-c2cccs2)cc1OC`, the Potency entry was “inactive”.

For the compound `Cc1cccc(OCC(O)CNC23CC4CC(CC(C4)C2)C3)c1` (centres undefined), the Potency result was “inactive”.

Turning to `O=C(NCCc1ccccn1)c1nc(Cn2cc([N+](=O)[O-])cn2)no1`, the Potency entry is “inactive”.

As to `O=C(c1cccc(F)c1)N1CCN(c2ccc([N+](=O)[O-])c3cccnc23)CC1`, the Potency was 39.8 µM (active).

Regarding `Cc1nc2nc(NCc3cc(F)cc(F)c3)[nH]n2c(=O)c1C`, the Potency entry is “inactive”.

With `N#CC1(Nc2ccc3c4c(cccc24)CC3)CCCCC1`, the Potency is 31.6 µM (active).

In the case of `CN(Cc1ccon1)C(=O)c1coc(COc2ccc(F)cc2Cl)n1`, the Potency entry is “inactive”.

Consider `O=C(CCc1ccccc1)Nc1ccc(Cl)c(C(F)(F)F)c1`, for which the Potency result was “inactive”.

`CCOC(=O)/C=C/c1ccc(N)cc1`: the Potency result is “inactive”.

`CC(C)c1ccc(/C=N/NC(=O)c2cc(C3CC3)nc3ccccc23)cc1`: the Potency entry was “inactive”.

On to `COCCCNC(=O)CN(C)C(=O)c1cccc(C(F)(F)F)c1`, for which the Potency result is “inactive”.

Take `CCCCCCN1CCN(C2CN(Cc3cn(Cc4ccc(F)cc4)nn3)S(=O)(=O)C2)CC1` (centres undefined): the Potency entry was “inactive”.

With `CCOC(=O)C1Nc2ccc(C(F)(F)F)cc2C2C=CCC12` (centres undefined), the Potency was 17.8 µM (active).

As to `CC(CNC(=O)c1cc2ccccc2s1)N1CCCC1` (centres undefined), the Potency entry is “inactive”.

Take `CSc1nnnn1-c1ccc(C(=O)Nc2ccccc2F)cc1`: the Potency entry was “inactive”.

Regarding `COc1ccc(CC(=O)N2CC3ON=C(c4c(F)cccc4Cl)C3C2)cc1OC` (centres undefined), the Potency result is “inactive”.

Turning to `Cc1cc(S(=O)(=O)N2CCCN(C)c3ccccc32)ccc1F`, the Potency entry was “inactive”.

In the case of `O=C(OCc1ccc(F)cc1)c1cnc2ccccc2n1`, the Potency is 1.26 µM (active).

For `Cc1ccc(NC(=O)CN2c3ccccc3CC2C)c(Cl)c1` (centres undefined), the Potency entry is “inactive”.

With `COC(=O)C[C@@H]1C=C[C@@H](NS(=O)(=O)c2cccc(OC)c2)[C@@H](CO)O1`, the Potency entry was “inactive”.

Consider `COc1ccc(C)cc1S(=O)(=O)N1CCN(S(=O)(=O)c2cc(C(=O)O)ccc2C)CC1`, for which the Potency was 15.8 µM (active).

As for `Cc1ccccc1-c1cc(-c2ccccc2C)[nH]n1`, the Potency result is “inactive”.

For `COc1ccc(Nc2ccccc2)cc1`, the Potency was 35.5 µM (active).

Turning to `CCOC(=O)/C=C/c1ccc(C(F)(F)F)cc1S(=O)(=O)NC(C)(C)C`, the Potency entry was “inactive”.

Turning to `COc1ccc(OC(=O)CCc2ccc3c(c2)OCCO3)cc1`, the Potency result was “inactive”.

For the compound `COc1cc(C(=O)Nc2ccc(C)cc2)nc2ccc(Cl)cc12`, the Potency result was “inactive”.

Regarding `COc1cccc(CNC(=O)Cn2c(=O)oc3cc(S(=O)(=O)N4CCCCC4)ccc32)c1`, the Potency result is “inactive”.

On to `Cc1cc(C(F)(F)F)nn1Cc1nc2c3c4c(sc3ncn2n1)CCC4`, for which the Potency entry was “inactive”.

On to `Cc1ccc(C2(C(=O)N3C[C@@H](CN4CCCCC4)[C@@H](CO)C3)CC2)cc1`, for which the Potency entry is “inactive”.

As to `CNC(=O)c1ccc(NC(=O)CCn2c(=O)oc3cc(S(=O)(=O)N4CCCC4)ccc32)cc1`, the Potency is 35.5 µM (active).

On to `O=C(CCN1CCN(C/C=C/c2ccccc2)CC1)Nc1cccc(F)c1`, for which the Potency result is “inactive”.

For the compound `Cc1ccc(Cn2c(N3CCC(C(N)=O)CC3)nc3c2c(=O)n(C)c(=O)n3C)cc1`, the Potency result is “inactive”.

Take `CCCNC(=O)CC1COCCN1C(=O)CCc1c(C)nc(=O)[nH]c1C` (centres undefined): the Potency entry was “inactive”.

Regarding `CSc1ccccc1NC(=O)C(C)Nc1ccc2c(c1)CCN2C(C)=O` (centres undefined), the Potency result is “inactive”.

With `Cc1cnc(-c2ccccc2)n1CCNC(=O)CCC1CCCC1`, the Potency result is “inactive”.

On to `Cc1[nH]c2ccccc2c1C(=O)C(C)Sc1nnc(C2CC2)o1` (centres undefined), for which the Potency entry was “inactive”.

For `O=S1(=O)CC(N2CCN(CCO)CC2)CN1Cc1cn(Cc2cccc(Cl)c2)nn1` (centres undefined), the Potency was 7.08 µM (active).

`O=C(CCNC(=O)N1CCN(C(=O)c2cc3ccccc3[nH]2)CC1)NCc1ccccn1`: the Potency result is “inactive”.

For `COC(=O)c1ccc(/C=C2\Oc3cc(OS(C)(=O)=O)cc(C)c3C2=O)cc1`, the Potency entry was “inactive”.

For the compound `COc1ccc(NC(=O)ON=C2c3ccccc3-c3ccccc32)cc1`, the Potency entry is “inactive”.

As for `CN(C)c1ccc(C(=O)NCc2nnc3cc(-c4nc(C5CC5)no4)ccn23)cc1`, the Potency entry is “inactive”.

Consider `O=C(Nc1nc(-c2ccncc2)cs1)C1COc2ccccc2O1` (centres undefined), for which the Potency is 14.1 µM (active).

With `COc1ccccc1NS(=O)(=O)c1ccc2oc(SCCOc3ccccc3F)nc2c1`, the Potency result was “inactive”.

`CCc1cccc2c(C(=O)CSc3nncn3C(C)C)c[nH]c12`: the Potency entry is “inactive”.

Consider `Cc1ccc(CN(CC(=O)NCC2CCCO2)C2CC2)cc1` (centres undefined), for which the Potency result was “inactive”.

For `CC(Sc1ccccn1)C(=O)Nc1cccc(Cl)c1` (centres undefined), the Potency result was “inactive”.

For `O=C(Nc1ccc(Br)c2cccnc12)c1ccc(Cn2cc([N+](=O)[O-])cn2)o1`, the Potency is 15.8 µM (active).

Consider `COc1ccc(CCNC(=O)c2sc(NC(C)C)nc2C)cc1`, for which the Potency result was “inactive”.

On to `COc1ccc(CC(=O)N[C@@H](CCSC)c2nc3ccccc3[nH]2)cc1`, for which the Potency entry is “inactive”.

For `CCOc1ccc(C(C)NC(=O)Cn2c(=O)c3c(ncn3C)n(C)c2=O)cc1` (centres undefined), the Potency entry was “inactive”.

Turning to `COc1ccc(/C=C2/S/C(=N/N=C3\CC4CCC3(C)C4(C)C)NC2=O)cc1` (centres undefined), the Potency result was “inactive”.

`N#CC1=C(N)Oc2[nH]c(=S)[nH]c(=O)c2C12C(=O)Nc1ccccc12` (centres undefined): the Potency was 14.1 µM (active).

Take `Cc1cc2nc(-c3ccccc3)c(-c3ccccc3)nc2cc1C`: the Potency entry is “inactive”.
